Assay results published in PubChem BioAssay (EPA / NIEHS).
Values joined by “and” are separate entries in the source; they are usually repeats but may differ in a detail not shown here. Equal entries are not always repeated. Results filed as inconclusive are left out. The source holds several records for some structures; these can differ, active in one and inactive in another. Active and inactive are the calls of the source. Rule for the calls, unless noted: active = hit-call score of the fitted dose curve at least 0.9, where 1 is the maximum; inconclusive = response in the unintended direction; inactive = score below 0.9.

Experiments:
[1] = biological target: chimpanzee Androgen Receptor (AR), AR (gene 747460) (UniProt O97775); test: NVS_NR_cAR: NovaScreen (NVS) Nuclear Receptor Binding Assay for chimpanzee Androgen Receptor (AR) (AID 2283346);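 note: radioligand displacement from AR measured by scintillation counting in a cell-free assay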
How it was run: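 Cell-free radioligand displacement using receptor protein extracted from Sf9/Sf21 cells; bound radioligand measured by scintillation counting 72 hours after chemical dosing. Loss of signal versus DMSO baseline indicates binding; primary screen single-concentration in duplicate at 25 uM, actives followed in concentration series.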

[2] = biological target: Estrogen receptor (Homo sapiens) (UniProt P03372); test: NVS_NR_hER: NovaScreen (NVS) Nuclear Receptor Binding Assay for human Estrogen Receptor (ER) (AID 2283348)
How it was run: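 Cell-free radioligand binding with protein extracted from MCF7 cells; scintillation counting 18 hours after dosing. Loss of signal versus DMSO baseline read as displacement; primary single-concentration screen at 25 uM in duplicate, actives retested in concentration series.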

[3] = biological target: Estrogen receptor (Homo sapiens) (UniProt P03372); test: OT_ER_ERaERa_1440: Odyssey Thera (OT) 24-hour HEK293T Protein-Complementation Assay for Estrogen Receptor-alpha/-alpha Homodimer (AID 2283349);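 note: hits raise fluorescence above DMSO for agonists and antagonists alike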
How it was run: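 Readout is the rise in mean fluorescence from reporter fragment complementation when ERα LBD (aa 310-547) units dimerize in HEK293T cells. Measured 24 h after dosing and analysed as increase over DMSO control.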

[4] = biological target: Estrogen receptor (Homo sapiens) (UniProt P03372); test: OT_ER_ERaERa_0480: Odyssey Thera (OT) 8-hour HEK293T Protein-Complementation Assay for Estrogen Receptor-alpha/-alpha Homodimer (AID 2283351);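 note: rise in fluorescence from reassembled reporter fragments on ERα LBD homodimer in nucleus or whole cell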
How it was run: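 The readout is complementation of fragments fused to the human ER alpha ligand-binding domain (aa 310-547), stably expressed in HEK293T cells. After 8 h of exposure, the increase in nuclear/cytoplasmic fluorescence was measured by laser scanning cytometry and fitted relative to DMSO.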

[5] = biological target: Estrogen receptor (Homo sapiens) + Estrogen receptor beta (Homo sapiens) (UniProt P03372+Q92731); test: OT_ER_ERaERb_0480: Odyssey Thera (OT) 8-hour HEK293T Protein-Complementation Assay for Estrogen Receptor-alpha/-beta Heterodimer (AID 2283352)
How it was run: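 Compound added to HEK293T cells carrying split-reporter-tagged ER-alpha and ER-beta LBDs, incubated 8 hours, then imaged by laser scanning cytometer. Signal rise in nucleus, or nucleus and cytoplasm, over vehicle was fitted in the positive direction.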

[6] = biological target: rat Peripheral-type Benzodiazepine Receptor (PBR), Tspo (gene 24230) (UniProt P16257); test: NVS_MP_rPBR: NovaScreen (NVS) Membrane Protein Assay for rat Peripheral-type Benzodiazepine Receptor (PBR) (AID 2283335)
How it was run: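 Rat kidney membranes; radioligand binding with displacement, filter-based scintillation counting, 1 h incubation. Primary screen in duplicate at 25 uM, actives followed in concentration series; loss of binding vs DMSO.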

[7] = NVS_IC_rCaBTZCHL: NovaScreen (NVS) Ion Channel Assay for Calcium Channel, Type L, Benzothiazepine Site (CaBTZCHL) (AID 2283337)
How it was run: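 Radioligand displacement at the benzothiazepine site using rat cortical membranes; bound label measured by filtration and scintillation counting 1.5 h after dosing. Single-point 25 uM in duplicate, then concentration series; DMSO baseline.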

[8] = test system: guinea pig Histamine Receptor (H2), gene 100729734; test: NVS_GPCR_gH2: NovaScreen (NVS) G Protein-Coupled Receptor Assay for guinea pig Histamine Receptor (H2) (AID 2283342)
How it was run: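 Radioligand displacement on guinea pig striatal membranes, 1 h after dosing, filter-based scintillation counting; loss of signal versus DMSO. Single-point screen at 25 uM in duplicate, then concentration-response up to 50 uM.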

[9] = biological target: bovine Gamma-Aminobutyric Acid Type A Receptor Agonist (GABAR Agonist), GABRA1 (gene 780973) (UniProt P08219); test: NVS_LGIC_bGABAR_Agonist: NovaScreen (NVS) Ligand-Gated Ion Channel Assay for bovine Gamma-Aminobutyric Acid Type A Receptor Agonist (GABAR Agonist) (AID 2283338)
How it was run: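 Radioligand binding to bovine cerebellar membranes in agonist format, read by filter-based scintillation counting after 1 h. Primary screen in duplicate at 25 uM, with actives followed in concentration series. Gain of signal versus DMSO.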

[10] = biological target: Voltage-gated inwardly rectifying potassium channel KCNH2 (Homo sapiens) (UniProt Q12809); test: NVS_IC_hKhERGCh: NovaScreen (NVS) Ion Channel Assay for human Potassium Channel ERG (KhERGCh) (AID 2283333)
How it was run: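 Cell-free radioligand competition binding on hERG protein extracted from CHO cells, read by filter-based scintillation counting 0.75 h after dosing. Primary screen at 25 uM in duplicate, actives followed in concentration series. Signal loss fitted versus DMSO.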

[11] = biological target: Small conductance calcium-activated potassium channel protein 1 (Rattus norvegicus) (UniProt P70606); test: NVS_IC_rKCaCh: NovaScreen (NVS) Ion Channel Assay for rat Potassium Channel, Ca2+ Act., VI (KCaCh) (AID 2283336)
How it was run: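 Radioligand binding to rat forebrain membranes, cell-free, read 1 hour after dosing by filter-based scintillation counting. Compounds first run in duplicate at 25 uM, actives then in concentration series; loss of signal vs DMSO indicates displacement.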

[12] = biological target: human Androgen Receptor (AR), AR (gene 367) (UniProt P10275); test: NVS_NR_hAR: NovaScreen (NVS) Nuclear Receptor Binding Assay for human Androgen Receptor (AR) (AID 2283332)
How it was run: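 Actives from a duplicate 25 uM single-point screen went on to concentration series. Read-out after 20 h was scintillation counting of displaced radioligand in LnCAP extract, with DMSO as baseline.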

[13] = test system: NCBI gene 100848466; test: NVS_NR_bPR: NovaScreen (NVS) Nuclear Receptor Binding Assay for bovine Progextron Receptor (PR) (AID 2283343);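 note: actives lower bound radioligand signal below DMSO meaning displacement of the label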
How it was run: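 Bovine uterine membrane preparation, cell-free; radioligand competitive displacement measured by scintillation counting 18 hours after dosing. Loss of signal versus DMSO baseline indicates binding; primary HTS single concentration 25 uM in duplicate, actives followed in concentration series.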

[14] = biological target: Androgen Receptor/SRC-1 Co-activator, AR (gene 367) (UniProt P10275); test: OT_AR_ARSRC1_0480: Odyssey Thera (OT) 8-hour HEK293T Protein-Complementation Assay for Androgen Receptor/SRC-1 Co-activator (AID 2283354);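 note: hits raise the complementation signal above DMSO so AC50 marks enhancers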
How it was run: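 HEK293T cells stably expressing AR and SRC-1 fused to split Venus YFP fragments via (Gly4Ser)2 linkers were read 8 h after compound dosing. Complementation was imaged at 488 and 635nm, and nuclear/cytoplasmic fluorescence ratio (488nm) was taken over ≥400 cells; gain-of-signal versus DMSO.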

[15] = biological target: rat Glutamate, MK-801 Agonist Site (GluNMDA_MK801), Grin1 (gene 24408) (UniProt P35439); test: NVS_LGIC_rGluNMDA_MK801_Agonist: NovaScreen (NVS) Ligand-Gated Ion Channel Assay for rat Glutamate, MK-801 Agonist Site (GluNMDA_MK801) (AID 2283340)
How it was run: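 Radioligand binding at MK-801 site in rat forebrain membranes, 1.5 h incubation, filter-based scintillation counting. Initially 25 uM in duplicate; actives then run in concentration-response up to 50 uM, fitted for gain of signal versus DMSO.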

[16] = biological target: human Constitutive Androstane Receptor (CAR), NR1I3 (gene 9970) (UniProt Q14994); test: NVS_NR_hCAR_Antagonist: NovaScreen (NVS) Nuclear Receptor Binding Assay for human Constitutive Androstane Receptor Antagonism (CAR) (AID 2283344)
How it was run: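 Cell-free TR-FRET binding read 1 h after dosing, antagonist mode; loss of signal versus DMSO baseline. Primary screen in duplicate at a single 25 uM; actives retested in concentration series.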

[17] = biological target: Bile acid receptor (Homo sapiens) (UniProt Q96RI1); test: NVS_NR_hFXR_Antagonist: NovaScreen (NVS) Nuclear Receptor Binding Assay for human Farnesoid X Receptor Antagonism (FXR) (AID 2283350)
How it was run: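 Cell-free TR-FRET ligand-binding read-out on human FXR (NR1H4) in antagonist mode, measured 1 h after dosing. Primary screen in duplicate at 25 uM, actives retested in concentration series; signal loss scored versus DMSO.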

[18] = biological target: rat Mineralocorticoid Receptor (MR), Nr3c2 (gene 25672) (UniProt P22199); test: NVS_NR_rMR: NovaScreen (NVS) Nuclear Receptor Binding Assay for rat Mineralocorticoid Receptor (MR) (AID 2283355)
How it was run: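 Cell-free radioligand binding to MR in adrenalectomized rat brain supernatant, scintillation counted 24 h after dosing. Loss of signal versus DMSO baseline marks displacement. Primary screen in duplicate at 25 uM; actives retested as concentration series.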

[19] = biological target: Glutamate receptor ionotropic, kainate 1 (Rattus norvegicus) (UniProt P22756); test: NVS_IC_rKAR: NovaScreen (NVS) Ion Channel Assay for rat Kainic Acid Receptors (KAR) (AID 2283334; active = hit-call score of the fitted dose curve at least 0.9, where 1 is the maximum; inactive = score below 0.9)
How it was run: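 Radioligand displacement binding using rat forebrain membranes, 1 h incubation, filter-based scintillation counting. Screened in duplicate at 25 uM, with actives retested in concentration-response up to 50 uM; fitted against DMSO.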

Measured: AC50

Androgen Receptor/SRC-1 Co-activator, AR (gene 367), sequence (P10275 whole entry, looked up, the tested form may be a part): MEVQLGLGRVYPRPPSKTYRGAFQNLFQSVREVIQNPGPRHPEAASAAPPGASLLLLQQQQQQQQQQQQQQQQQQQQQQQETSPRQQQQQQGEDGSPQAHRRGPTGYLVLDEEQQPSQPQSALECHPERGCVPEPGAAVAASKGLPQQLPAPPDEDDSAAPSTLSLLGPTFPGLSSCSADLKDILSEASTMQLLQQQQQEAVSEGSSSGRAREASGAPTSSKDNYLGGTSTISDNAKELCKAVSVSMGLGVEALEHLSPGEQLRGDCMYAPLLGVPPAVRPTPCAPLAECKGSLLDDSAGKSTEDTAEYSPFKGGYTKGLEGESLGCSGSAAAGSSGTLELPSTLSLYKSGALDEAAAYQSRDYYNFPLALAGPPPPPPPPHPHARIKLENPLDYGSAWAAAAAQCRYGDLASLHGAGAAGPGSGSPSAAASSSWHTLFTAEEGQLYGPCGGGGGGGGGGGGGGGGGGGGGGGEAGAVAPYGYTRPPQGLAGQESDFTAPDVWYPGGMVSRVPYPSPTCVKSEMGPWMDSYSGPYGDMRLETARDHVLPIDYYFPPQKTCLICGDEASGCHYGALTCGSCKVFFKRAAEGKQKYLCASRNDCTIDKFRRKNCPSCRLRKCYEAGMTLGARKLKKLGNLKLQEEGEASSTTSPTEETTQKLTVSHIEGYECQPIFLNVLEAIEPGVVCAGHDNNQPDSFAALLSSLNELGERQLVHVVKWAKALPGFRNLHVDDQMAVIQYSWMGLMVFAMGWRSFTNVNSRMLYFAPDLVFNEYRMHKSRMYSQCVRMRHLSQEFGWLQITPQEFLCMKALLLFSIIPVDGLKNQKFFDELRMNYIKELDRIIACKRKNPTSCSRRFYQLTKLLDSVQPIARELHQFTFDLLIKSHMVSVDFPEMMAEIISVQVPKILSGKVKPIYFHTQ
rat Peripheral-type Benzodiazepine Receptor (PBR), Tspo (gene 24230), sequence (P16257 whole entry, looked up): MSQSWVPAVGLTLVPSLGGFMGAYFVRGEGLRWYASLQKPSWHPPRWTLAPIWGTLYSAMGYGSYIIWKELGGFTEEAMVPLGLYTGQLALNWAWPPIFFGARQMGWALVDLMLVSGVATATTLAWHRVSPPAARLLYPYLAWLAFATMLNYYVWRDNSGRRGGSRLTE
Estrogen receptor (Homo sapiens) + Estrogen receptor beta (Homo sapiens), sequence (P03372 whole entry, looked up): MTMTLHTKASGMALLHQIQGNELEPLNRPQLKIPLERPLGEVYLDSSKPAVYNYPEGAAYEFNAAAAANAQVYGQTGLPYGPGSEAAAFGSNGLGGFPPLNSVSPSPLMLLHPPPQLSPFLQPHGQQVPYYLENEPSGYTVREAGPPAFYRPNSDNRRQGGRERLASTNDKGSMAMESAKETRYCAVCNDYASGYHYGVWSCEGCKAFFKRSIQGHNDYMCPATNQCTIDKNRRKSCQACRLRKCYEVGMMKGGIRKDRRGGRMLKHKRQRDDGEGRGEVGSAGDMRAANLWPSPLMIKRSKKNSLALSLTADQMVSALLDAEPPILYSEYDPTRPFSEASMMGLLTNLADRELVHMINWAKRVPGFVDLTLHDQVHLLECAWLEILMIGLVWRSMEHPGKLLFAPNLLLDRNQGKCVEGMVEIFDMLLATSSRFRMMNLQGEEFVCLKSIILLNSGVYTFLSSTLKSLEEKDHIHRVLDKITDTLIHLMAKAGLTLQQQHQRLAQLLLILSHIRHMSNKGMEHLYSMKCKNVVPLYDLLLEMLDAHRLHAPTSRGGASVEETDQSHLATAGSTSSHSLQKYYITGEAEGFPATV
Estrogen receptor (Homo sapiens) + Estrogen receptor beta (Homo sapiens), sequence (Q92731 whole entry, looked up): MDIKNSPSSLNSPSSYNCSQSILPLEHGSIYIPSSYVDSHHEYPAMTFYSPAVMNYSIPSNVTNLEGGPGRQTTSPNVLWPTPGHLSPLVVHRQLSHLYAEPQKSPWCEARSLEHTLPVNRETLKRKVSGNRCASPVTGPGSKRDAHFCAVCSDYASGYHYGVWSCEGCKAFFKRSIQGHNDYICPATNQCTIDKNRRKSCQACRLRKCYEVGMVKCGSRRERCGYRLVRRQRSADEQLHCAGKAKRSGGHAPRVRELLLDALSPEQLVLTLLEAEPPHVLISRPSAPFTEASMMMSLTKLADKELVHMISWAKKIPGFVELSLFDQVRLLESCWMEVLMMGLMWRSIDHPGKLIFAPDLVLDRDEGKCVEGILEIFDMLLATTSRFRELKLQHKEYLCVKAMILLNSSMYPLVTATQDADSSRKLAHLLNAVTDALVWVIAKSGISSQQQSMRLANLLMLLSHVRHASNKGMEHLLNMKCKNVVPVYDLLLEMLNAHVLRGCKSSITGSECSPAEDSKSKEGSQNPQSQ
Estrogen receptor (Homo sapiens), sequence (P03372 whole entry, looked up, the tested form may be a part): as the sequence (P03372 whole entry, looked up) above
chimpanzee Androgen Receptor (AR), AR (gene 747460), sequence (O97775 whole entry, looked up): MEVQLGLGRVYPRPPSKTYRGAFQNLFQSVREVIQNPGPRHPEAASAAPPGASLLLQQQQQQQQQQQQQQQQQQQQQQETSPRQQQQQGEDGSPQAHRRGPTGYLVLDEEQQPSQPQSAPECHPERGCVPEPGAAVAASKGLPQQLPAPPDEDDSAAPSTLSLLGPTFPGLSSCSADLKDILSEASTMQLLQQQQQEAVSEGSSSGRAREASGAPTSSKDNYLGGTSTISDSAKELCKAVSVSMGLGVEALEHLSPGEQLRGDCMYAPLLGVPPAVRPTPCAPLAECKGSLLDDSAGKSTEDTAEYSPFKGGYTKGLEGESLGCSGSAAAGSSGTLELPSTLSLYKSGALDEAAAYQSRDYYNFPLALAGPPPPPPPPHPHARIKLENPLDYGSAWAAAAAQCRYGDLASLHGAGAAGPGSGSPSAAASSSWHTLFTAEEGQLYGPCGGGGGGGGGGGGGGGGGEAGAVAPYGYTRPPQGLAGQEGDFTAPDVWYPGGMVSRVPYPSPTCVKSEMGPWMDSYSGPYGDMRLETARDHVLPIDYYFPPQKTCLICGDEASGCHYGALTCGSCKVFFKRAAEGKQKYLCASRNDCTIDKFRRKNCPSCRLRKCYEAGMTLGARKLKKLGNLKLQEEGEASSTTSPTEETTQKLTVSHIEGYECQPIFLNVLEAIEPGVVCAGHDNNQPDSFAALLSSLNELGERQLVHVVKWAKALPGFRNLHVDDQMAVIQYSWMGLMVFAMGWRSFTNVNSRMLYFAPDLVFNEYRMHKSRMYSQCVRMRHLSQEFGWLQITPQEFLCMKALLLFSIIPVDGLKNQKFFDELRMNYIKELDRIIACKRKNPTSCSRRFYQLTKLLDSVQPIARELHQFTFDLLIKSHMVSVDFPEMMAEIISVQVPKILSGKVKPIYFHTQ
human Androgen Receptor (AR), AR (gene 367), sequence (P10275 whole entry, looked up): as the sequence (P10275 whole entry, looked up, the tested form may be a part) above
Voltage-gated inwardly rectifying potassium channel KCNH2 (Homo sapiens), sequence (Q12809 whole entry, looked up): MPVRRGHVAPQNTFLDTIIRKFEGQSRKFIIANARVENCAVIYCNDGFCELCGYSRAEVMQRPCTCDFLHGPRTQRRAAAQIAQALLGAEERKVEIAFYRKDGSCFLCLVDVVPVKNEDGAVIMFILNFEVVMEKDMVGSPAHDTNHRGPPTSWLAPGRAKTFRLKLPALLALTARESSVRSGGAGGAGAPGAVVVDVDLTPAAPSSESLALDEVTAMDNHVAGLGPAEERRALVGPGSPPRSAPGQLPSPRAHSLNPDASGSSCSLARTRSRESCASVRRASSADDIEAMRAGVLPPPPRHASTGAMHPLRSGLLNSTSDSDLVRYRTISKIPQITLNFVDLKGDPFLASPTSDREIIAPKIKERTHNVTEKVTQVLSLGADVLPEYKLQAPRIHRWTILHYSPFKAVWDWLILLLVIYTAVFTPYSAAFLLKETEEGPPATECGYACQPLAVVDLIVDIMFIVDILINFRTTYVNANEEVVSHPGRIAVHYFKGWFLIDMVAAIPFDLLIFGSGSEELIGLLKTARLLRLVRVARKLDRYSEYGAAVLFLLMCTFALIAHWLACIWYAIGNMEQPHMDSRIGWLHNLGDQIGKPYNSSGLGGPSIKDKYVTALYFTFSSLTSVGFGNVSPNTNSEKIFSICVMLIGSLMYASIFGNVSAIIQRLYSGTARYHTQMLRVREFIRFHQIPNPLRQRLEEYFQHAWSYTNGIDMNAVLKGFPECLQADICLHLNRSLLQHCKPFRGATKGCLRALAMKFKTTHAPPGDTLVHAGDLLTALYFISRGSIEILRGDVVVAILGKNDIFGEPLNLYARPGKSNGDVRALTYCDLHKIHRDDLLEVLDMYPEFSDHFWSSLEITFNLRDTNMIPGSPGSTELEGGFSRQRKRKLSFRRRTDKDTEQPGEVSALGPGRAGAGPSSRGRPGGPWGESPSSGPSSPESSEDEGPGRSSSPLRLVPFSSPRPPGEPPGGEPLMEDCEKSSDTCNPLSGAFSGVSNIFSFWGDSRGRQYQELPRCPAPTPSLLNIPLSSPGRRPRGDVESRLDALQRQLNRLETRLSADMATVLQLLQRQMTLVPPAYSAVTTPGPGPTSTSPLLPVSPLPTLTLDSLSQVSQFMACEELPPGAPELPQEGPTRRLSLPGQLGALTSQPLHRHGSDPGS
human Constitutive Androstane Receptor (CAR), NR1I3 (gene 9970), sequence (Q14994 whole entry, looked up): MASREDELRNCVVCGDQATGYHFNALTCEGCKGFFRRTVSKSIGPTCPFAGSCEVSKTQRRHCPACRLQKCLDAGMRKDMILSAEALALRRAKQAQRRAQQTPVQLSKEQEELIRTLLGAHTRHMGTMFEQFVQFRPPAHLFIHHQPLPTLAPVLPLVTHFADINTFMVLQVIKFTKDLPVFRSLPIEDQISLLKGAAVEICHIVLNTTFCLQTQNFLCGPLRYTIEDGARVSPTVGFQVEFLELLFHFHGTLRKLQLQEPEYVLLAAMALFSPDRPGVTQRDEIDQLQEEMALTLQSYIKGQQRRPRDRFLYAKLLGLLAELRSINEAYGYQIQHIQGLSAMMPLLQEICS

CCC(C)(C)C1CCC(O)CC1 (stereo not given)
inactive: [2] | [3] | [4]
active: [1] 32.1 µM | [2] 3.1 µM and 2.51 µM | [4] 59.3 µM

CCCOC(=O)c1ccc(O)cc1
active: [2] 6.72 µM and 10.6 µM | [3] 31.2 µM | [4] 38.4 µM | [5] 16.7 µM
inactive: [1]

O=C1OC2(c3ccccc31)c1cc(Br)c(O)c(Br)c1Oc1c2cc(Br)c(O)c1Br
inactive: [2]
active: [1] 38.1 µM | [2] 16.8 µM | [3] 62.2 µM | [4] 88.3 µM | [5] 78.2 µM

CCN(CC)CCNc1ccc(CNC=O)c2sc3ccc(OC)cc3c(=O)c12
active: [6] 6.96 µM | [7] 19.2 µM | [8] 11.3 µM
inactive: [1] | [2] | [3] | [4]

CCCCCCCCCCCCCCCS(=O)(=O)Oc1ccccc1
inactive: [9] | [3] | [4] | [5]

CC(=O)NC1(c2cccc(F)c2)CCN(CC[C@@]2(c3ccc(Cl)c(Cl)c3)CN(c3ccccc3)C(=O)CO2)CC1
inactive: [11] | [3] | [4]
active: [10] 14 µM | [7] 0.835 µM | [8] 8.91 µM

Oc1cc2ccccc2c2ccccc12
active: [12] 19.2 µM | [13] 18 µM | [1] 10.1 µM | [14] 8.63 µM
inactive: [2] | [3] | [4]

CCCCCCCCCCCCc1ccccc1S(=O)(=O)O
inactive: [15] | [3] | [4] | [14] | [18]
active: [12] 8.85 µM | [6] 6.37 µM | [13] 17.1 µM | [16] 10.9 µM | [2] 40.6 µM | [17] 12.2 µM

CCCCC(CC)COC(=O)CCCCC(=O)OCc1ccccc1 (stereo not given)
inactive: [1] | [3] | [4] | [5]

NC(=O)N1C(=O)C(C(=O)c2cc(Cl)cs2)c2cc(F)c(Cl)cc21 (stereo not given)
inactive: [19] | [2] | [3] | [4] | [14]
active: [6] 25 µM

CC1=C(/C=C/C(C)=C/C=C/C(C)=C/C(=O)O)C(C)(C)CCC1
inactive: [6] | [2] | [3] | [4]

COc1ccc([N+](=O)[O-])cc1N
inactive: [10] | [3] | [4] | [5]
